In PubChem BioAssay (Tox21):
Records with an inconclusive call do not appear. Entries that show only a call come without a potency. Activity calls are given as the source filed them. Calls follow the shape of the dose curve; as a rule, active = well fitted cell-killing curve with a large enough effect in the repeat runs; inconclusive = weak or mixed curves, or effect the other way; inactive = flat fitted curve, though single readings scatter.

assay: cAMP Responsive Elements (CRE) small molecule antagonists, cell-based qHTS assay: qHTS cell viability counter screen (AID 2060913); conditions: CRE-bla HEK293T viability, CellTiter-Glo luminescence, 5 h; series mostly up to 92.4 µM; also: nearly all actives have a fitted effect of over 40% in size
Description: U.S. Tox21 Program National Center for Advancing Translational Sciences [NCATS] Division of Preclinical Innovation [DPI] U.S. Environmental Protection Agency [EPA] National Institutes of Environmental Health Sciences [NIEHS] National Toxicology Program [NTP] U.S. Food and Drug Administration [FDA] Tox21 Assay Overview: CREB (cyclic-AMP Responsive Element Binding Protein) is a cellular transcription factor. It binds to certain DNA sequences called cAMP Responsive Elements (CRE) and regulates the transcription of the genes. […] This cell line can be used to find agonists/antagonists of the cyclic AMP signaling pathway. The activation of the report gene under culture conditions can be detected by fluorescence intensity. This cell line has been used to screen the Tox21 10K compound library to identify agonists that induce oxidative stress. The cytotoxicity of the Tox21 compound library against the CRE-bla cell line was tested in parallel by measuring the cell viability using CellTiter-Glo assay (Promega, Madison, WI) in the same wells.
Tox21 Assay Protocol Summary: CRE-bla Hek 293T cells were suspended in assay medium (DMEM containing 10% dialyzed FBS, 0.1 mM NEAA, 1 mM sodium pyruvate and 25 mM HEPES) and dispensed at 2,000 cells/4 uL /well into 1536-well black wall/clear bottom plates using a Multidrop Combi (ThermoFisher Scientific, Waltham, MA) dispenser. After the assay plates were incubated at 37 C/5% CO2 for 18 hrs, 23 nL of compounds dissolved in DMSO, positive controls or DMSO only was transferred to the assay plate by a pintool workstation (Kalypsys, San Diego, CA), followed by addition of 1 uL of 1.25uM NKH477 (0.25 uM as final concentration) in assay medium using a Flying Reagent Dispenser (Aurora Discovery, San Diego, CA). The plates were incubated at 37 C and 5% CO2 for 3 hrs. Then 1 uL of LiveBLAzer B/G FRET substrate (Invitrogen, Carlsbad, CA) was added to each well using Bioraptr Flying Reagent Dispenser (FRD, Aurora Discovery, San Diego, CA). The plates were incubated at room temperature for 2 h, then fluorescence intensities were measured using an Envision plate reader (PerkinElmer, Shelton, CT) at Excitation 405nm, Emission 460nm and 530nm. The % activity was determined from the ratio of 460nm/530nm. For cell viability readout that measures cytotoxicity, 4 uL /well of CellTiter-Glo reagent was added into the assay plates using Bioraptr FRD. After 30 min incubation at room temperature, the luminescence intensity in the assay plates was measured using a ViewLux (PerkinElmer, Shelton, CT) plate reader.

SMILES | Potency
CO[C@@H]1[C@@H](OC(N)=O)[C@@H](O)[C@H](Oc2ccc3c(O)c(NC(=O)c4ccc(O)c(CC=C(C)C)c4)c(=O)oc3c2C)OC1(C)C | inactive
Nc1c2c(nc3ccccc13)CCCC2 | inactive
CCCCOCC(C)OCC(C)O (stereo not given) | inactive
CCCCNC(=O)NCCCC | inactive
C=C1C2CCC(C2)C1(C)C (stereo not given) | inactive
Cc1cc2c(s1)Nc1ccccc1N=C2N1CCN(C)CC1 | inactive
Cc1onc(-c2ccccc2Cl)c1C(=O)N[C@@H]1C(=O)N2[C@@H]1SC(C)(C)[C@@H]2C(=O)O | inactive
CCCCCCCCCCOCC(O)CN (stereo not given) | inactive
C[N+](C)(C)CC(O)CC(=O)[O-] (stereo not given) | inactive
OCC1(CO)COCOC1 | inactive
O=C(CCBr)N1CCN(C(=O)CCBr)CC1 | inactive
Cc1c(F)cc2c(=O)c(C(=O)O)cn3c2c1CCC3C (stereo not given) | inactive
C(/C=C/C=C/Nc1ccccc1)=Nc1ccccc1 | inactive
O=C(O)c1ccc(CO)o1 | inactive
Nc1ccc(C(=O)OCCCOC(=O)c2ccc(N)cc2)cc1 | inactive
CCOC(=O)CC(CC(=O)OCC)(OC(C)=O)C(=O)OCC | inactive
CN(C)C(=O)Nc1ccc(Cl)c(Cl)c1 | inactive
CO[Si](OC)(c1ccccc1)c1ccccc1 | inactive
O=C(CCCCCCCCc1cccnc1)N1CCC(C=C(c2ccccc2)c2ccccc2)CC1 | inactive
CCCC(=O)OCCC(C)C | inactive

SMILES | Potency
CN1CCN(c2c(F)cc3c(=O)c(C(=O)O)cn(CCF)c3c2F)CC1 | inactive
CCOC(N)=O | inactive
CC(CO)(CO)CO | inactive
CC1CC(OC(=O)c2ccccc2O)CC(C)(C)C1 (stereo not given) | inactive
CCCC(=O)OCOC(=O)C1=C(C)NC(C)=C(C(=O)OC)C1c1cccc(Cl)c1Cl (stereo not given) | inactive
CCCCC(CC)COCCO (stereo not given) | inactive
CCC(C)(CCCC(C)C)OC(C)=O (stereo not given) | inactive
O=[N+]([O-])c1cc(Cl)c(Cl)c(Cl)c1Cl | inactive
CCN(CCC#N)c1ccc(N=Nc2c(Cl)cc([N+](=O)[O-])cc2Cl)cc1 | inactive
C=C1CC[C@H](O)CC1=C/C=C1\CCC[C@]2(C)[C@@H]([C@H](C)/C=C/[C@H](C)C(C)C)CC[C@@H]12 | inactive
N#CSc1ccc(N)c([N+](=O)[O-])c1 | inactive
CCOB(OCC)OCC | inactive
Nc1c2c(nc3c1CCC3)CCCC2 | inactive
CCN(CC)CCOc1ccc(Cc2ccccc2)cc1 | inactive
CCCCCCCCCCCC(=O)OC[C@@H](O)[C@H]1OC[C@H](OCCO)[C@H]1OCCO | inactive
CC(CN(CCN(CC(C)OCCO)CC(C)OCCO)CC(C)OCCO)OCCO (stereo not given) | inactive
CC(C)=CCC[C@@](C)(O)[C@H]1CC=C(C)CC1 | inactive
CCc1ccccc1O | inactive
CN[C@@H]1[C@@H](O)[C@@H](O[C@@H]2[C@H](O)[C@H](O[C@H]3OC(CN)=CC[C@H]3N)[C@@H](N)C[C@H]2N)OCC1(C)O (stereo not given in full) | inactive
CCOc1ccccc1C(N)=O | inactive
